# Data: PubChem BioAssay (EPA / NIEHS)
# Records with an inconclusive call do not appear. Calls of active or inactive are those of the source. The calls were made as follows: active = hit-call score of the fitted dose curve at least 0.9, where 1 is the maximum; inconclusive = response in the unintended direction; inactive = score below 0.9.
# What was measured:
# [1] = tested on: Thyroperoxidase (TPO), gene 54314; experiment: CCTE_Simmons_AUR_rTPO: CCTE's Amplex UltraRed Assay for Thyroperoxidase (TPO) Inhibition, Simmons Lab (AID 2283662);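 as to AC50: potency for loss of signal meaning inhibition of peroxidase activity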
# In short: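 Rat thyroid microsomes (5 ug protein) with 25 uM Amplex UltraRed and 300 uM H2O2 in 200 mM phosphate buffer, 30 min at 37C in dark; fluorescence 544/590 nm. Eight concentrations, 5 nM–87.5 uM final, 0.5% DMSO, triplicate biological replicates.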
# [2] = CCTE_Simmons_CellTiterGLO_HEK293T: Viability Assessment in CCTE's Assays for Thyroperoxidase (TPO) Inhibition, Simmons Lab (AID 2283665);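 as to AC50: cells exposed to compound for 24 h before readout; actives reduce ATP signal below DMSO vehicle meaning cytotoxicity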
# In short: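 Luciferase-coupled ATP content after 24 h exposure gives viability; 8-point series from 5 nM to 87.5 uM final in 0.5% DMSO. Human HEK293T cells, 1% FBS medium, three biological replicates, dichlone positive control.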
# [3] = Tanguay_ZF_120hpf_MORT_legacy: (Legacy) Oregon State University Tanguay Lab 120 Hour Post-fertilization zebrafish Assay for Mortality (AID 2283633)
# In short: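 Brightfield scoring of embryo death (binary) at 24 and 120 hpf; static exposure 6–120 hpf, 28C, sealed and foil-covered. Pronase-dechorionated 5D wild-type larvae, single embryo per well. DMSO 0.64% v/v; trimethyltin chloride 5uM positive control.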
# [4] = Tanguay_ZF_120hpf_YSE_legacy: (Legacy) Oregon State University Tanguay Lab 120 Hour Post-fertilization zebrafish Assay for Yolk Sac Edema (AID 2283634)
# In short: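 Binary brightfield scoring of yolk sac edema at 120 hpf; DMSO baseline, gain-of-signal fitting. Dechorionated 5D larvae, one per well, static exposure 6–120 hpf, 28C, 0.64% DMSO. Dead embryos not scored.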
# [5] = Tanguay_ZF_120hpf_AXIS_legacy: (Legacy) Oregon State University Tanguay Lab 120 Hour Post-fertilization zebrafish Assay for Body Axis Malformation (AID 2283635)
# In short: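 Embryos: 5D wild-type, pronase-dechorionated 4 hpf; static exposure 6–120 hpf, 28C, sealed, dark, 1 embryo/well, 0.64% DMSO. 120 hpf axis malformation scored present/absent; dead embryos excluded. Analysed as gain of signal vs DMSO.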
# [6] = Tanguay_ZF_120hpf_EYE_legacy: (Legacy) Oregon State University Tanguay Lab 120 Hour Post-fertilization zebrafish Assay for Eye Malformation (AID 2283636);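 also: binary presence or absence of eye malformation scored by brightfield in 120 hpf larvae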
# In short: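 Binary brightfield scoring of eye defects at 120 hpf after static exposure from 6 hpf of single pronase-dechorionated wild-type embryos (28C, 0.64% DMSO). Non-mortality endpoints omitted where embryos died; fit vs DMSO.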
# [7] = Tanguay_ZF_120hpf_SNOU_legacy: (Legacy) Oregon State University Tanguay Lab 120 Hour Post-fertilization zebrafish Assay for Snout Malformation (AID 2283637)
# In short: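 Binary snout-malformation call at 120 hpf in wild-type 5D embryos, chorion removed by pronase, under static exposure from 6 hpf at 28C (0.64% DMSO). Embryos dying by 24 or 120 hpf excluded.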
# [8] = Tanguay_ZF_120hpf_JAW_legacy: (Legacy) Oregon State University Tanguay Lab 120 Hour Post-fertilization zebrafish Assay for Jaw Malformation (AID 2283638)
# In short: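 Binary jaw-malformation calls at 120 hpf by brightfield imaging; DMSO (0.64% v/v) = baseline. Embryos: 5D wild-type, pronase-dechorionated, one per well from 6 hpf, static exposure, 28C, sealed, dark.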
# [9] = Tanguay_ZF_120hpf_OTIC_legacy: (Legacy) Oregon State University Tanguay Lab 120 Hour Post-fertilization zebrafish Assay for Otic Vesicle Malformation (AID 2283639)
# In short: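 Binary scoring of otic vesicle defects at 120 hpf in zebrafish (Tropical 5D) held under static exposure at 28C, sealed and shaded, with final DMSO 0.64%. Embryos dying by 24 or 120 hpf excluded; fitted positively against DMSO.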
# [10] = Tanguay_ZF_120hpf_PE_legacy: (Legacy) Oregon State University Tanguay Lab 120 Hour Post-fertilization zebrafish Assay for Pericardial Edema (AID 2283640)
# In short: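 Static waterborne exposure, 5D wild-type embryos, 28C, to 120 hpf; final DMSO 0.64% (vol/vol). Binary PE call at 120 hpf by brightfield; fitted upward vs DMSO baseline. 5uM trimethyltin chloride as positive control.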
# [11] = Tanguay_ZF_120hpf_BRAI_legacy: (Legacy) Oregon State University Tanguay Lab 120 Hour Post-fertilization zebrafish Assay for Brain Malformation (AID 2283641)
# In short: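 Read-out: binary brain morphology call at 120 hpf (brightfield), fitted in gain-of-signal direction vs DMSO. Wild-type Tropical 5D embryos, static exposure, 28C, 0.64% DMSO final; 5uM trimethyltin chloride as positive control.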
# [12] = Tanguay_ZF_120hpf_SOMI_legacy: (Legacy) Oregon State University Tanguay Lab 120 Hour Post-fertilization zebrafish Assay for Somite Malformation (AID 2283647)
# In short: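 Binary brightfield scoring of somite defects at 120 hpf in 5D wild-type larvae; one dechorionated embryo per well, static exposure from 6 hpf, 28C, sealed and dark. Final DMSO 0.64%; trimethyltin chloride 5uM positive control.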
# [13] = Tanguay_ZF_120hpf_PFIN_legacy: (Legacy) Oregon State University Tanguay Lab 120 Hour Post-fertilization zebrafish Assay for Pectoral Fin Malformation (AID 2283648);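 also: each larva judged yes or no for fin defect by brightfield with dead larvae skipped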
# In short: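 Pectoral fin malformation was recorded as a binary endpoint at 120 hpf in wild-type Tropical 5D larvae, which had been dechorionated and exposed statically from 6 hpf at 28C in 0.64% DMSO. Dead embryos were excluded.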
# [14] = Tanguay_ZF_120hpf_CFIN_legacy: (Legacy) Oregon State University Tanguay Lab 120 Hour Post-fertilization zebrafish Assay for Caudal Fin Malformation (AID 2283649)
# In short: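 Dechorionated 5D wild-type zebrafish, static exposure 6–120 hpf, 28C, sealed and dark, 0.64% v/v DMSO final. Binary fin-malformation call at 120 hpf, brightfield; gain of signal vs DMSO baseline.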
# [15] = Tanguay_ZF_120hpf_PIG_legacy: (Legacy) Oregon State University Tanguay Lab 120 Hour Post-fertilization zebrafish Assay for Pigmentation Malformation (AID 2283650)
# In short: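 Pigment malformation recorded as a binary call at 120 hpf in zebrafish (Tropical 5D) exposed singly from 6 hpf after pronase dechorionation. Static, sealed, 28C exposure, 0.64% DMSO; mortality excludes scoring; positive-direction fit against DMSO.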
# [16] = Tanguay_ZF_120hpf_CIRC_legacy: (Legacy) Oregon State University Tanguay Lab 120 Hour Post-fertilization zebrafish Assay for Circulatory Malformation (AID 2283651)
# In short: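 Binary circulatory malformation call at 120 hpf by brightfield imaging of zebrafish larvae; chorion removed at 4 hpf, static exposure from 6 hpf in sealed dark plates at 28C, final DMSO 0.64%; non-mortality endpoints skipped if embryo died.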
# [17] = Tanguay_ZF_120hpf_SWIM_legacy: (Legacy) Oregon State University Tanguay Lab 120 Hour Post-fertilization zebrafish Assay for Swim Bladder Malformation (AID 2283654);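 also: swim bladder malformation in each larva scored yes or no under brightfield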
# In short: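 Scoring is binary for swim bladder defects at 120 hpf, by brightfield inspection of zebrafish larvae. Embryos were exposed singly from 6 hpf after pronase dechorionation, at 28C with 0.64% DMSO; mortality excluded scoring.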
# [18] = Tanguay_ZF_120hpf_TRUN_legacy: (Legacy) Oregon State University Tanguay Lab 120 Hour Post-fertilization zebrafish Assay for Truncated Body (AID 2283655)
# In short: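 Whole-embryo zebrafish screen: dechorionated 5D embryos, static exposure 6–120 hpf, 28C, sealed foil-covered plates, 0.64% DMSO. Binary truncation call; gain of signal versus DMSO baseline.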
# [19] = Tanguay_ZF_120hpf_NC_legacy: (Legacy) Oregon State University Tanguay Lab 120 Hour Post-fertilization zebrafish Assay for Notochord and Tail Malformation (AID 2283656)
# In short: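 Binary scoring of notochord distortion by brightfield microscopy; embryos dying were not scored. Wild-type Tropical 5D embryos, chorion removed, exposed singly and statically from 6 to 120 hpf, 28C, sealed, 0.64% DMSO.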
# [20] = Tanguay_ZF_120hpf_TR_legacy: (Legacy) Oregon State University Tanguay Lab 120 Hour Post-fertilization zebrafish Assay for Touch Response (AID 2283667)
# In short: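 Binary touch-response endpoint in larvae at 120 hpf after static waterborne exposure from embryo stage (28°C, 0.64% DMSO vehicle, 5 uM trimethyltin chloride as positive control); embryos dead at 24 or 120 hpf excluded; fitted as gain versus DMSO.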
structure (smiles),measurement,setting,value
CC(C)=CCCC(C)CC=O (stereo not given),outcome,[1],inactive
same,outcome,[2],inactive
Cc1ccc(O)c(C(C)(C)C)c1,AC50,[1],20.6 µM (active)
same,AC50,[2],65.6 µM (active)
CN(C)c1ccc(O)c2c1C[C@H]1C[C@H]3[C@H](N(C)C)C(=O)C(C(N)=O)=C(O)[C@@]3(O)C(=O)C1=C2O,AC50,[1],0.607 µM (active)
c1ccc2c(c1)c1cccc3ccc4cccc2c4c31,outcome,[1],inactive
CC(C)=CCCC(C)=CCCC(C)=CCO,outcome,[1],inactive
same,AC50,[2],95 µM (active)
c1ccc2[nH]ccc2c1,AC50,[1],1.14 µM (active)
same,outcome,[2],inactive
CC(C)c1cccc(O)c1,AC50,[1],25.9 µM (active)
same,outcome,[2],inactive
CCCCc1ccc(N)cc1,AC50,[1],0.00854 µM (active)
same,AC50,[2],17.4 µM (active)
O=Nc1ccc(Nc2ccccc2)cc1,outcome,[1],inactive
same,AC50,[2],84 µM (active)
CCCCCCCCCCCCCOS(=O)(=O)O,AC50,[1],42.6 µM (active)
same,AC50,[2],32.5 µM (active)
O=C(Cl)c1cccc(C(=O)Cl)c1,AC50,[1],7 µM (active)
same,outcome,[2],inactive
CSc1nc(NC2CC2)nc(NC(C)(C)C)n1,outcome,[1],inactive
same,outcome,[2],inactive
O=c1cc(-c2ccccc2)oc2cc(O)cc(O)c12,AC50,[1],23 µM (active)
same,outcome,[2],inactive
COc1cc(C(C)(C)C)c(O)c(C(C)(C)C)c1,AC50,[1],2.32 µM (active)
same,AC50,[2],26.8 µM (active)
O=C(O)c1ccc([N+](=O)[O-])cc1,outcome,[3],inactive
same,outcome,[4],inactive
same,outcome,[5],inactive
same,outcome,[6],inactive
same,outcome,[7],inactive
same,outcome,[8],inactive
same,outcome,[9],inactive
same,outcome,[10],inactive
same,outcome,[11],inactive
same,outcome,[12],inactive
same,outcome,[13],inactive
same,outcome,[14],inactive
same,outcome,[15],inactive
same,outcome,[16],inactive
same,outcome,[17],inactive
same,outcome,[18],inactive
same,outcome,[19],inactive
same,outcome,[20],inactive
Cc1ccc(C(C)C)cc1O,outcome,[1],inactive
same,outcome,[2],inactive
COc1ccc(O)cc1,AC50,[1],8.4 µM (active)
same,AC50,[2],34.2 µM (active)
CCCCCCCCCCCCCCCC(=O)OC[C@H](O)[C@H]1OC(=O)C(O)=C1O,AC50,[1],18.3 µM (active)
same,AC50,[2],74.2 µM (active)
